Results: PubChem BioAssay AID374 (University of Pittsburgh Molecular Library Screening Center, 2006)
About 100 (0.15%) of roughly 65,000 compounds were called active.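 The calls were made as follows: active = inhibition above about 50% (limit read from the data); inconclusive = inhibition over screen mean plus 3 SD, below that limit; inactive = the rest.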 For the sample, actives were picked, then their nearest neighbours and some compounds at random.

biological target: Dual specificity protein phosphatase 1 (Homo sapiens) (UniProt P28562); assay: MKP-1 phosphatase inhibitors, primary screen, biochemical, in vitro (AID 374); details: recombinant MKP-1, OMFP hydrolysis fluorescence; active compounds read high;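 compounds tested at a single concentration somewhere between 10 and 100 µM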;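 also: 0% = DMSO max control wells and 100% = wells with enzyme stopped by NaOH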
Sequence (P28562 whole entry, looked up): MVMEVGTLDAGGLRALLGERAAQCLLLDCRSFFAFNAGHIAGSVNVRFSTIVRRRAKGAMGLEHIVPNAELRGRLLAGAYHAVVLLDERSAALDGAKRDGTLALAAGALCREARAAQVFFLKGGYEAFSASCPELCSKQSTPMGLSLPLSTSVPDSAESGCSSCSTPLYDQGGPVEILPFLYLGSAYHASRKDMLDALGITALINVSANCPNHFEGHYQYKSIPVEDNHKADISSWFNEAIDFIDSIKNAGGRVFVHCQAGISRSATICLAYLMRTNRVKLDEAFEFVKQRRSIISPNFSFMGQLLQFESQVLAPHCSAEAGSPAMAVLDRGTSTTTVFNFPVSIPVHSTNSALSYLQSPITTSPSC

inhibition, inactive:
CCN(CC)P(=O)(C(NC(=O)OC)C(F)(F)C(F)(F)C(F)(F)C(F)F)N(CC)CC (stereo not given) 32.7%
CC(C)[C@H](NC(=O)Nc1ccc(S(N)(=O)=O)cc1)C(=O)O -4.12%
CCc1ccccc1NC(=O)CSc1nnc([C@@H](NC(=O)OC(C)(C)C)C(C)CC)o1 (stereo not given in full) 27.6%
CCOC(=O)C1C(=O)OC2(CCCC2)C1C(=O)OCC (stereo not given) 0.52%
CC(CN1CCCCC1)OC(=O)c1ccccc1Cl (stereo not given) -18.9%
O=C(Cn1nnc(-c2ccc(CN3CCOCC3)cc2)n1)NC1CCCCC1 -10.1%
OC(COc1ccccc1)Cn1cc(Br)cn1 (stereo not given) -0.2%
O=C(NCc1ccco1)c1cc(-c2cccnc2)nc2ccc(Cl)cc12 18.9%
Cc1cccc(N2CCN(C(c3ccccc3)c3nnnn3CC3CCCO3)CC2)c1C (stereo not given) 20.8%
Cn1c(CNC(=O)C(C)(C)C)nc2ccccc21 4.69%
COC(=O)[C@H](CCSC)NC(=O)Nc1ccc(OC)cc1 -29.3%
O=c1cc(CO)oc(CN2CCC(Cc3ccccc3)CC2)c1O 8.32%
Cc1cccc(C)c1NC(=O)N1CC=C(n2c(=O)[nH]c3ccccc32)CC1 -1.96%
COC(=O)c1ccc(C2C3=C(Nc4nnnn42)c2ccccc2OC3)cc1 (stereo not given) -1.69%
COc1ccccc1-n1cnc2cc(NS(=O)(=O)c3ccccc3)ccc21 -7.71%
CCn1c(SCC(=O)Nc2cc(C)c(Cl)cc2OC)nnc1-c1ccco1 13%
COc1ccc(NC(=O)c2c(SC)nsc2SC)cc1 0.33%
COc1ccc(OCC(=O)N2CCN(C(=O)COc3ccccc3)CC2)cc1 3.4%
Cn1c(=O)c2c(nc(OCc3cccnc3)n2Cc2ccccc2)n(C)c1=O -22.4%
Cc1ccc2c(NC(=O)C3CC3)cccc2n1 3.59%
CCCCOC(=O)c1[nH]c(C)c(C(=O)OC)c1C -26.1%
Cc1cccc(N)c1SC1CCCCC1O (stereo not given) -21.7%
O=C(CSc1nnc(-c2ccco2)n1-c1ccccc1)NCCc1ccccc1 -9.86%
CC(C)C[C@H](NC(=O)Nc1cccc(C(F)(F)F)c1)C(=O)O -11.4%
S=C1SCN(CCN2CCOCC2)CN1Cc1ccccc1 22.5%
COc1ccc(C(=O)N(Cc2ccc(N(C)C)cc2)C2CCS(=O)(=O)C2)cc1 (stereo not given) 0.01%
Cc1nn(CC(=O)Nc2ccc3c(c2)nc(CN2CCCCC2)n3C)c(=O)c2ccccc12 21.5%
CCc1ccccc1N(CC(=O)NCCSCc1ccco1)S(C)(=O)=O -0.33%
CCS(=O)(=O)N1CCN(C(=O)c2cccs2)CC1 0.17%
CC(=O)OCc1cc(=O)n(C)c(=O)n1C 15.5%
Cn1c(=O)c(C(=O)Nc2ncccn2)c(O)c2ccccc21 1.1%
CCOc1ccccc1C1CC(c2ccccc2)Nc2nc(N)nn21 (stereo not given) 5.12%
CCN(CCCNC(=O)C1CCN(S(=O)(=O)c2cnc[nH]2)CC1)c1ccccc1 -3.93%
Cc1cc(C(=O)OCC(=O)NCc2ccco2)c(C)n1-c1ccccc1 8.87%
CCn1c(Cc2ccccc2)nnc1SCc1nc2ccccc2c(=O)[nH]1 7.32%
CC(=O)N1CCN(c2cccc(C)c2C)CC1 9.16%
O=C(Nc1cnccn1)c1cccnc1 35.7%
CC(=O)Nc1cc2ccc(OC(C)=O)cc2oc1=O 1.98%
O=C(NCCN1CCOCC1)c1ccc2c(c1)ncn2C1CCCC1 -1.23%
O.O.O.O=S(=O)([O-])OC[C@H]1O[C@@H](O[C@]2(COS(=O)(=O)[O-])O[C@H](OS(=O)(=O)[O-])[C@@H](OS(=O)(=O)[O-])[C@@H]2OS(=O)(=O)[O-])[C@H](OS(=O)(=O)[O-])[C@@H](OS(=O)(=O)[O-])[C@@H]1OS(=O)(=O)[O-].[Al] 9.95%
CC/C(=N\O)C(C)(C)/[N+]([O-])=C/c1ccc(Br)cc1 4.53%
CCOC(=O)N1CCN(Cc2oc(CO)cc(=O)c2O)CC1 30.4%
COc1ccccc1N1CCN(C(=O)CSc2nnc(-c3ccoc3C)o2)CC1 2.49%
CCc1nc(C)cn1S(=O)(=O)c1cc(OC)c(C)cc1C -31.2%
CCOC(=O)N1CCN(CC(=O)c2c(C)[nH]c3ccccc23)CC1 1.62%
Cn1c(SCc2c(F)cccc2Cl)nnc1-c1cnccn1 4.26%
COc1cccc(C2/C(=C(/O)c3ccc(F)cc3)C(=O)C(=O)N2CCN(C)C)c1 (stereo not given) 3.73%
CC1Cn2c(nnc2-c2cccs2)S1 (stereo not given) -6.93%
O=C(Oc1cccnc1)c1cc2ccccc2oc1=O 10.3%
CCN(CC)S(=O)(=O)c1cccc(C(=O)Nc2cc(C)nn2-c2nc(C)cc(C)n2)c1 -26.4%
